Here are results for five compounds from PubChem BioAssay AID624168 (Sanford-Burnham Center for Chemical Genomics, 2012).

The campaign covered roughly 360,000 compounds. About 800 (0.22%) were called active. The entries come from a sample that favours actives as a whole. Values without a mark were called inactive.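 The calls were made as follows: active = activation of at least 8% versus controls, or a plate z-score of at least 8; inactive = the rest.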

A short description of this assay: compounds raising alpha-dystroglycan glycosylation – uHTS, Pro5-aDG cells, AlphaScreen, primary screen (AID 624168).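 Also: Pro5 are CHO cells carrying HIG-tagged alpha-DG that lacks glycosylation.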 Particulars: alpha-DG glycosylation AlphaScreen (IIH6), at 10 µM, active compounds read high; 0% Pro5, 100% B10-LARGE cell signal unless noted. A general note: Bead proximity is the source of the signal in Alpha formats.
As for `CNCC(O)c1cc(F)c(OCc2ccccc2)c(OCc2ccccc2)c1F` (stereo not given), the activation was 7.7% (active).
With `Cc1ccc(C2CN(C)CC2C(=O)c2ccc(F)cc2)cc1` (stereo not given), the activation is 0% [setting not given].
For the compound `Cc1nc2ccccn2c1P(=S)(N1CCCCC1)N1CCCCC1`, the activation is -0.2% [setting not given].
Turning to `COC(=O)C1=C(c2ccc(F)cc2OCc2ccccc2)C[C@@H]2CC[C@H]1N2C(=O)NCc1ccc(Cl)cc1`, the activation is 0.6%.
In the case of `COc1cc(C(=O)N2Cc3ccc(Br)cc3-n3nncc3C2)cc(OC)c1OC`, the activation was -0.2%.
